# Only some compounds are listed: those with a hit (about 3.5% of all), similar ones and a draw of the others.
# GPR151 ag – human GPR151 activation. Q8TDV0. PathHunter beta-arrestin GPR151 cells, luminescence. activation, % at 11.2 µM. 650,000 compounds, 1% hits. AID 1508602; in the data active = activation above about 4.9%;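 note: 0% = median of compound wells and 100% = cells with positive control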
# TEAD-YAP inh – TEAD-YAP interaction inhibition; inhibition, % at 9.12 µM; 640,000 compounds, 1.4% hits; HEK-TIYL cells, TEAD-Gal4/YAP UAS-luciferase luminescence; in the data active = inhibition above about 32%;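 note: 0% = median of test compound wells and 100% = reference inhibitor wells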
# MITF inh – blocks human microphthalmia-associated transcription factor | O75030 | inhibition, % at 2.6 µM | AlphaScreen MITF homodimerization, bead proximity signal | 650,000 compounds, 0.91% hits | AID 1259374; in the data active = inhibition above about 50%;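 note: 0% = vehicle wells with protein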
# FBW7 act – activators of human E3 ligase FBW7; AID 1259310; AlphaScreen FBW7–phospho-cyclin E peptide binding, activator screen; 650,000 compounds, 0.13% hits; normalized activity (activation), % at 26.1 µM; in the data active = normalized activity above about 1.9%;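 note: purified mutant Fbw7 with reduced substrate affinity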
# Target sequence (Q969H0 whole entry, looked up): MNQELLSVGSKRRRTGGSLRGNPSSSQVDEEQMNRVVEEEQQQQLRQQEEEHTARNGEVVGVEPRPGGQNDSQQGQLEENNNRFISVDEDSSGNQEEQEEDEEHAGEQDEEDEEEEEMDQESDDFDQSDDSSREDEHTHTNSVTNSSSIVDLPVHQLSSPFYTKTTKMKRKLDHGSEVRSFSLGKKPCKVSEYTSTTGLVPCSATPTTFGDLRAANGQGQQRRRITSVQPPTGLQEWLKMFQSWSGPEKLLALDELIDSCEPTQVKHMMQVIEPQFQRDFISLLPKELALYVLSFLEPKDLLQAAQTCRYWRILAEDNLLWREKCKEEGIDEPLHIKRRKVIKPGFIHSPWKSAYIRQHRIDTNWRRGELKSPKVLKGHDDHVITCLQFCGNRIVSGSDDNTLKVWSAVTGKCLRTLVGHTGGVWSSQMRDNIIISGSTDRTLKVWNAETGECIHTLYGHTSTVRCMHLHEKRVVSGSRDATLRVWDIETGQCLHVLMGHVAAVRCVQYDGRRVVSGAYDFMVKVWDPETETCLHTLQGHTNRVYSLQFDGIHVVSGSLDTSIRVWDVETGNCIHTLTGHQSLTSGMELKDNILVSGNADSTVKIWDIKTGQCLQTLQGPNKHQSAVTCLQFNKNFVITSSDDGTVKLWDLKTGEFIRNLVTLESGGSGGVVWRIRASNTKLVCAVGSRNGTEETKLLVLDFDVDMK
# GPR151 conf act – human GPR151 activation, confirmation screen. GPR151 PathHunter beta-arrestin cells, luminescence, 90 min; % of EA-reagent control over plate median. activation, % at 11.2 µM. 6,700 tested, under 10 active. shares compounds with GPR151 ag;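 active = mean percent activation across replicates above the confirmation screen cutoff of 4.91%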
# GPR119 counter – GPR119 activation, counter-screen for GPR151 activators; shares compounds with GPR151 ag; 6,700 compounds, 0.3% hits; GPR119 PathHunter beta-arrestin cells, luminescence, 90 min; 0 = compound-well median, 100 = enzyme-acceptor control; activation, % at 11.2 µM;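 active = mean percent activation in the counterscreen above 29.09%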;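 note: counterscreen on off-target GPR119 to flag nonselective hits from the GPR151 activator screen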
# Active calls of the source: *; x = no result given; ! = a repeat was not active.
SMILES,GPR151 ag,TEAD-YAP inh,MITF inh,FBW7 act,GPR151 conf act,GPR119 counter
Cc1nnc(SCCCn2c(N3CCOCC3)nc3c2c(=O)[nH]c(=O)n3C)s1,6.9*,-17,-8,0,0,1
CN1CCN(CCCCOc2cccc(C(F)(F)F)c2)CC1,0,1,24,0,x,x
O=C(CN1CCCC(O)C1)N1c2ccccc2Sc2ccc(C(F)(F)F)cc21 (stereo not drawn),9.5*,2,23,0,0,-4
CC(C)[C@H]1CN(Cc2ccccc2F)CCN1C(=O)c1ccncc1,0,-10,-3,0,x,x
Cc1cccc(NC(=O)CC2(CC(=O)O)CCCC2)c1,-1,-8,0,0,x,x
Cc1ccccc1CN1CCC(N2CCCC2)CC1,-1,-1,47,0,x,x
CCN(CC)CC(O)CN(c1cccc([N+](=O)[O-])c1)S(=O)(=O)c1ccccc1 (stereo not drawn),2,-2,3,0,x,x
Cc1ccc(C(=O)c2cc([N+](=O)[O-])ccc2N2CCOCC2)cc1,0,9,10,0,x,x
CCCCC/C=C\C/C=C\C/C=C\CC#CCCCC(=O)O,-1,x,3,x,x,x
COCCCNC(=O)c1cccnc1SCc1ccccc1Cl,5.5*,2,-10,0,-1,-13
COc1cccc(CNCc2c(C(=O)N3CCCCC3)nc3c(C)cccn23)c1,0,-4,-8,0,x,x
O=C(c1ccccc1)N1CCN(CC#CC2(O)CCCCC2)CC1,10*,-2,20,1,1,4
Cc1cccc(C(=O)NNC(=O)/C=C/C(=O)O)c1,9.2*,-44,-1,0,-1,-8
O=C(Nc1ccc2c(c1)OCCO2)c1ccccc1,0,12,10,0,x,x
O=C(CCC1(Cc2ccco2)CCC(=O)N1)NCc1ccc2c(c1)OCO2 (stereo not drawn),-1,-1,-3,0,x,x
Cc1cc(C)c(NS(=O)(=O)c2ccc3c4c2CC(=O)N4CC(C)S3)c(C)c1 (stereo not drawn),0,4,-4,0,x,x
COc1cc(NC(=O)c2csc(-c3ccc(N4CCN(C)CC4)cc3)n2)cc(OC)c1OC,0,3,19,0,x,x
COCCCNC(=O)c1n[nH]c(=O)c2ccccc12,-1,-7,-5,0,x,x
COc1ccc(/C=C2\C(=O)NC(=O)N(c3ccc(Br)cc3)C2=O)c(OC)c1,7.3*,-6,-2,0,0,4
C=C1c2cc(OC)ccc2NC(=O)N1CC,5.5*,12,-7,0,-1,-16
c1ccc(CN2CCC(Nc3cc(-c4csc5ccccc45)ncn3)CC2)cc1,1,9,2,0,x,x
CC(C)CCn1c(=O)c2sccc2n2c(CCCC(=O)O)nnc12,5.2*,1,14,0,0,-2
COC(=O)C1=CN(C(C)C)C=C(C(=O)OC)C1c1cccc(OC)c1,1,6,8,1,x,x
CC(C)c1ccc(NC(=O)CSc2nc3cc4c(cc3c(=O)n2CCC2=CCCCC2)OCO4)cc1,5.9*,4,-4,0,-1,7
Cc1nnc(SCC(=O)Nc2ccc(C(F)(F)F)cc2)[nH]c1=O,3,0,14,0,x,x
SMILES,GPR151 ag,TEAD-YAP inh,MITF inh,FBW7 act,GPR151 conf act,GPR119 counter
COc1ccc(/C=N\Nc2nnc3c(n2)[nH]c2c(C)cccc23)cc1OC,9.7*,-12,13,1,0,8
COc1cc2c(N3C(=O)CCC3=O)c3c(=O)oc(C)cn3c2cc1OC,9.1*,6,-4,0,0,1
Cc1cc(Nc2nc3ccccc3n3cnnc23)c2ccccc2n1,0,-5,-3,0,x,x
Cc1ccc(NC(=O)c2cccc(F)c2)c([N+](=O)[O-])c1,8.7*,-28,-3,0,-1,-15
COCc1ccc(C(=O)NCc2nnc3n2CCN(CCC(C)c2ccccc2)CC3)o1 (stereo not drawn),-1,0,-6,0,x,x
Cc1cc(C(=O)CCl)c(C)n1-c1ccccc1F,0,7,8,0,x,x
CC1CCN(S(=O)(=O)c2coc(C(N)=O)c2)CC1,10*,-14,-9,0,0,11
CCOC(=O)c1c(NC(=O)CSc2n[nH]c(N)n2)sc(C(C)=O)c1C,13*,-4,6,0,0,-3
COCCNc1ccc2ncc(-c3cccc(F)c3)n2n1,2,26,10,0,x,x
O=C1NC(=O)C(=Cc2cc(Br)ccc2OCc2ccccc2F)C(=O)N1,14*,-10,2,0,-1,9
Cn1c(=O)c2nc(SCC(=O)Nc3cccc([N+](=O)[O-])c3)n(C)c2n(C)c1=O,-1,15,10,0,x,x
COc1ccc(CNc2c3c(nc4nncn24)CCC3)cc1,7.3*,-3,-7,0,-1,-14
Cc1cc(=O)[nH]c(SC(C)C(=O)Nc2cccc(Cl)c2)n1 (stereo not drawn),8.7*,-14,-24,0,-1,-4
COCCCN1C(=O)C2C(C(=O)Nc3cccc(SC)c3)C3C=CC2(O3)C1C(=O)NC1CCCCC1 (stereo not drawn),5.8*,-8,11,0,0,1
COc1ccc(N2CCN(Cc3ccc([N+](=O)[O-])s3)CC2)cc1,5.1*,4,56*,0,0,9
CC(=O)NCC1Cc2cccc(-c3ccc(S(C)(=O)=O)cc3)c2O1 (stereo not drawn),7.3*,6,8,0,0,12
CCOC(=O)c1sc2nc(SCC#N)n(Cc3ccc(OC)cc3)c(=O)c2c1C,0,-9,15,0,x,x
Clc1ccc(OCCCN2CCNCC2)c(Br)c1,0,-2,39,0,x,x
O=C(Nc1cc(C(F)(F)F)ccc1Cl)C1C2CC3OC(=O)C1C3C2 (stereo not drawn),-2,-1,4,0,x,x
CCS(=O)(=O)N1CCN=C1SCc1ccccc1,5.6*,5,-7,0,1,10
O=C(NCCOc1ccccc1)c1ccnc(-c2csc3ccccc23)c1,4.9*,6,-16,0,1,-2
CCCN1C(=O)/C(=C2\SC(=S)N(CCOC)C2=O)c2ccccc21,5.6*,8,11,0,1,-4
Cc1ccccc1CNC(=O)C(=O)NCc1ccc2c(c1)OCO2,5.4*,7,2,0,0,6
CCCCC(C)(C)[C@H](O)/C=C/[C@H]1C=CC(=O)[C@@H]1C/C=C\CCCC(=O)O,13*,x,-4,x,2,0
Cn1nccc1Nc1cc(C(=O)NCCOc2ccccc2)c2ccccc2n1,5.3*,3,14,0,-1,-13
COCC(=O)N1CCCc2ccc(NS(=O)(=O)c3cc(C)ccc3C)cc21,6.8*,14,6,0,0,0

# Screens as filed in PubChem BioAssay.
